Laboratory results reported in PubChem BioAssay.
Calls of active or inactive are those of the source.

Experiments:
[1] = molecular target: Albumin (Bos taurus) (UniProt P02769); experiment: bovine serum albumin binders on microarray, profiling panel, artefact control for SMM control protein annotation, biochemical, small-molecule microarray, Alexa647 label, 635/667 nm fluorescence (AID 1118); conditions: BSA-A647 binding, fluorescence 635 nm, higher = more signal;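 note: score merges 667 nm emission intensity and signal-to-noise per printed compound spot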
[2] = small-molecule microarray binders of probe aXIP, primary screen, biochemical, NeuroSMM set, 635/667 nm fluorescence (AID 1119); conditions: higher = more signal, called active from +8 up or from −8 down;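 note: probe is the protein aXip251-270 applied at 1 µg/mL to compound-printed slides; binding of probe to printed compounds measured as 667 nm fluorescence plus signal to noise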
[3] = small-molecule binders of probe aNOTCH3, primary screen, biochemical, small-molecule microarray, 635/667 nm fluorescence (AID 1120); conditions: higher = more signal;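 note: probe is a biotin-tagged antibody raised against NOTCH3 rather than NOTCH3 protein; score merges spot fluorescence near 667 nm with spot signal to noise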
[4] = small-molecule binders of probe aNOTCH2, primary screen, biochemical, small-molecule microarray, 635/667 nm fluorescence (AID 1121); conditions: higher = more signal;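 note: score merges feature fluorescence read at 667 nm with its signal to noise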
[5] = molecular target: Carbonic anhydrase 2 (Homo sapiens) (UniProt P00918); experiment: CAII small-molecule binders, profiling panel, biochemical, small-molecule microarray, Alexa647-labelled CAII (AID 1122); conditions: CAII-A647 binding fluorescence, higher = more signal
[6] = COS7 lysate on small-molecule microarray, probe aHis, 635 nm (AID 1123); conditions: COS7 cell lysate, fluorescence, higher = more signal;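 note: z-score combines 667nm fluorescence intensity with signal-to-noise per printed compound spot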
[7] = compound binding in COS7 lysate, probe aLAP1, primary screen, cell lysate, small-molecule microarray (AID 1124); conditions: probe aLAP1, fluorescence, higher = more signal;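 note: lysate comes from COS7 cells expressing LAP1 and is applied at 0.3 µg/mL; score merges spot fluorescence near 667 nm with signal-to-noise over triplicate slides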
[8] = test system: Sam68 (KHDRBS1); experiment: Sam68 small-molecule binders, primary screen, biochemical, small-molecule microarray, 635 nm fluorescence (AID 1125); conditions: small-molecule microarray binding, higher = more signal;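 note: score merges 667 nm channel intensity with signal to noise over triplicate slides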
[9] = test system: Chordin-like protein 2 (CHRDL2); experiment: CHRDL2 small-molecule binders, primary screen, biochemical, small-molecule microarray, 635 nm fluorescence (AID 1126); conditions: small-molecule microarray binding, fluorescence 635 nm; higher = more signal;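 note: printed compound slides probed with Chrdl2 protein at 4 µg/mL for 1 h at 4 C; score merges 667 nm emission intensity with signal to noise over three replicate slides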
[10] = molecular target: Concanavalin-A (Canavalia ensiformis) (UniProt P02866); experiment: ConA small-molecule binders, primary screen, artefact control for SMM control protein annotation, biochemical, small-molecule microarray, Alexa647 label, 635 nm (AID 1127); conditions: ConA-A647 binding fluorescence, higher = more signal;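 note: z combines 667 nm emission intensity with signal-to-noise across three replicate slides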
[11] = anti-His antibody binders, primary screen, artefact control for SMM control protein annotation, biochemical, small-molecule microarray, 635 nm fluorescence (AID 1128); conditions: anti-His Alexa647 antibody binding, higher = more signal;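 note: score merges feature fluorescence with signal-to-noise for each printed compound spot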
[12] = test system: Human papillomavirus type 1a E7 protein (residues 1-88); experiment: HPV1a E7 small-molecule binders, primary screen, biochemical, small-molecule microarray, residues 1-88, 635 nm (AID 1129); conditions: small-molecule microarray binding, fluorescence 635 nm; higher = more signal
[13] = molecular target: Focal adhesion kinase 1 (Homo sapiens) (UniProt Q05397); experiment: small-molecule microarray binders of FAK, primary screen, biochemical, 635/667 nm fluorescence, BSA, DTT (AID 1130); conditions: PTK2 binding, 635 nm fluorescence, higher = more signal;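 note: composite of spot emission at 667 nm and signal to noise over triplicate slides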
[14] = test system: Fibrinogen (Alexa647-labelled); experiment: fibrinogen binders on compound microarrays, profiling panel, artefact control for SMM control-protein annotation, biochemical, small-molecule microarray, 635/667 nm fluorescence (AID 1131); conditions: fibrinogen-A647 binding fluorescence, higher = more signal;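 note: z-score merges 667 nm fluorescence with per-spot signal-to-noise over triplicate slides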
[15] = molecular target: Follistatin (Homo sapiens) (UniProt P19883); experiment: follistatin binders on small-molecule microarrays, primary screen, biochemical, small-molecule microarray, 635/667 nm fluorescence (AID 1132); conditions: FST binding, 635 nm fluorescence, higher = more signal
[16] = molecular target: Fibroblast growth factor 2 (Homo sapiens) (UniProt P09038); experiment: FGF2 binders on small-molecule microarrays, primary screen, biochemical, small-molecule microarray, 635/667 nm fluorescence (AID 1133); conditions: small-molecule microarray binding, FGF2, fluorescence 635/667; higher = more signal
[17] = mitochondrial membrane potential change in A549 cells, profiling panel, cell-based, JC-1 fluorescence, basal, 24 h, 100 nL (AID 1138); conditions: higher = more signal;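 note: A549 lung adenocarcinoma cells under basal conditions with no added stimulus; test concentration not given here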
[18] = test system: Lefty1; experiment: Lefty1 binders on small-molecule microarrays, primary screen, biochemical, small-molecule microarray, 635/667 nm fluorescence (AID 1139); conditions: small-molecule microarray binding, fluorescence 635/667; higher = more signal
[19] = test system: wheat germ agglutinin (Triticum aestivum), Alexa647-labelled; experiment: wheat germ agglutinin binders on compound microarrays, profiling panel, artefact control for SMM control-protein annotation, biochemical, small-molecule microarray, 635/667 nm fluorescence (AID 1140); conditions: WGA-A647 binding, 635 nm fluorescence, higher = more signal;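 note: score merges 667 nm feature emission with signal to noise over triplicate slides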
[20] = molecular target: Luciferin 4-monooxygenase (Photinus pyralis) (UniProt P08659); experiment: firefly luciferase enzyme inhibitors, primary screen, biochemical, luminescence, purified enzyme, 2006 set (AID 1141); conditions: SteadyGlo luminescence, 30 min, higher = more signal, called active from +8 up or from −8 down;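 note: cell-free assay with purified firefly luciferase at 100 ng per well in PBS; test concentration not given here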
Luciferin 4-monooxygenase (Photinus pyralis), sequence (P08659 whole entry, looked up): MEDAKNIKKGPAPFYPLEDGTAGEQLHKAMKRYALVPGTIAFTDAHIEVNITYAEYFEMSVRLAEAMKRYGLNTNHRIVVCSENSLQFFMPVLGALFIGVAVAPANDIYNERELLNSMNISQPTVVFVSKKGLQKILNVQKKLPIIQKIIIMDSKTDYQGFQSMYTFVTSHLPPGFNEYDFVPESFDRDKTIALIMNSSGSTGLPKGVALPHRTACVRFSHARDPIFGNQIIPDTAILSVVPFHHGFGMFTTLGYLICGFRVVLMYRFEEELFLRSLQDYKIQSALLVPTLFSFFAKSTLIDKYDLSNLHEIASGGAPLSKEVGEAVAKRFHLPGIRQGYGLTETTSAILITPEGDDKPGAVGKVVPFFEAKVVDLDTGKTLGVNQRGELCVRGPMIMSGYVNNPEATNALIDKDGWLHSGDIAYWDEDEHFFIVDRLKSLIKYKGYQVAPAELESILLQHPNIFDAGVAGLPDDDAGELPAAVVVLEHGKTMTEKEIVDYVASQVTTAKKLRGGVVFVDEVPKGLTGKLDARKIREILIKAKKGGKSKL

Albumin (Bos taurus), sequence (P02769 whole entry, looked up): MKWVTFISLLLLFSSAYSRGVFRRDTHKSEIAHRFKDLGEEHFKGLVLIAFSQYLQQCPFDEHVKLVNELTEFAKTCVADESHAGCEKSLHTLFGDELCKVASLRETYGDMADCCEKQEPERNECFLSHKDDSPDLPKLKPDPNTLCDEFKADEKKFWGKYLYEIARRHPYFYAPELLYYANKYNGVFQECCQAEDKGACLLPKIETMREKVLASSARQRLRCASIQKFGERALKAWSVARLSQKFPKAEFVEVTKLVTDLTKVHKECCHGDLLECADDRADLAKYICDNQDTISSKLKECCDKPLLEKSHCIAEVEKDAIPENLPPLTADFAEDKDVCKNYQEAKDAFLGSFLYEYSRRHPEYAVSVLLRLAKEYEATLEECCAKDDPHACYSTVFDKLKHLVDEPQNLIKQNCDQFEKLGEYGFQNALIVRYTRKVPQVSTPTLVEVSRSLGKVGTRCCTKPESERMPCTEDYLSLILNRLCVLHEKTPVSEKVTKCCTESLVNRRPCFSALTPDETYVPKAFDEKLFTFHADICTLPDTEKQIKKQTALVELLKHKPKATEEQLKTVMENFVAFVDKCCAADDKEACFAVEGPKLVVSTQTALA
Focal adhesion kinase 1 (Homo sapiens), sequence (Q05397 whole entry, looked up): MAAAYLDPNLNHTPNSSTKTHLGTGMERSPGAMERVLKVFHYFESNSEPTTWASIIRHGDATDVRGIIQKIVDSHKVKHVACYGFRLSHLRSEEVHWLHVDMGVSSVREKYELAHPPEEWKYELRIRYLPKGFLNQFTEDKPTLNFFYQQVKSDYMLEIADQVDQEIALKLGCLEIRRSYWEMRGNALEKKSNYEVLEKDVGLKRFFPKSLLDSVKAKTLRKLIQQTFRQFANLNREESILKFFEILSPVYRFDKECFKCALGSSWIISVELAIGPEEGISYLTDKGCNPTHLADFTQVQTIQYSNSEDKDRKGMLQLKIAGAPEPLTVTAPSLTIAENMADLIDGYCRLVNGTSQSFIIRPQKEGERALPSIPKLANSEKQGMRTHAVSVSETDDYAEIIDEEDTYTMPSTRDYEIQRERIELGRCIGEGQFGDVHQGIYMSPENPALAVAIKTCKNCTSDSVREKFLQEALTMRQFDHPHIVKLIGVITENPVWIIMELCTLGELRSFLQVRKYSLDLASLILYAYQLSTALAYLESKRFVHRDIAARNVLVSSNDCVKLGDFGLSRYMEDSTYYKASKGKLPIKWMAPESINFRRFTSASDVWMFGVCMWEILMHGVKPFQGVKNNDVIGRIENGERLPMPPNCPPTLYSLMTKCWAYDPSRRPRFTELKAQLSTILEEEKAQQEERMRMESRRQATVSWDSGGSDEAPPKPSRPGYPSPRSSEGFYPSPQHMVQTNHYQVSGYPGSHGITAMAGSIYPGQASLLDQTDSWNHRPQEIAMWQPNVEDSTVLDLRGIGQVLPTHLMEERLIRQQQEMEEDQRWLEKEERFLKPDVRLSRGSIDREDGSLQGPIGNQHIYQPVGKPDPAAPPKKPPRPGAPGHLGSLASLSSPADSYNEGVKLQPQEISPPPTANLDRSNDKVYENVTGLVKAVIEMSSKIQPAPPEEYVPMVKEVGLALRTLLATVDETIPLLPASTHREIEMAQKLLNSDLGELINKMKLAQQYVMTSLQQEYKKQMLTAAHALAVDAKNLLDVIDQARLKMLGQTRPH
Fibroblast growth factor 2 (Homo sapiens), sequence (P09038 whole entry, looked up): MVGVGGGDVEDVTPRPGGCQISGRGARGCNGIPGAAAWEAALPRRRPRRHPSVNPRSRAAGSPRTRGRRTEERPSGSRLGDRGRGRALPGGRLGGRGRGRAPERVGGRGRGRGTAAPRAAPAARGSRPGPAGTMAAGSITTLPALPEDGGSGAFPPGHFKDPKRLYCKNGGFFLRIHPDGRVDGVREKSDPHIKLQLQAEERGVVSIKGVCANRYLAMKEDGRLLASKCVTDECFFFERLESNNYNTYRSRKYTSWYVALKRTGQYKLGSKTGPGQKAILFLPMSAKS
Follistatin (Homo sapiens), sequence (P19883 whole entry, looked up): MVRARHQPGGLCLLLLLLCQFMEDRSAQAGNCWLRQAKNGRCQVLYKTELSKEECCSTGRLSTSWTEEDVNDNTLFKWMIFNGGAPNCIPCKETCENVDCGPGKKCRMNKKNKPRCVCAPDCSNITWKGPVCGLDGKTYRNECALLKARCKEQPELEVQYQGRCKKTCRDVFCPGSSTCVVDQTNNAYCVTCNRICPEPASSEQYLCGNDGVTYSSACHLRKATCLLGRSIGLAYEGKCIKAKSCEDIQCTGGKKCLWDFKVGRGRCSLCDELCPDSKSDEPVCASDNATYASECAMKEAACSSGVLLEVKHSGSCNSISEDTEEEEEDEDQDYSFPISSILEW
Concanavalin-A (Canavalia ensiformis), sequence (P02866 whole entry, looked up): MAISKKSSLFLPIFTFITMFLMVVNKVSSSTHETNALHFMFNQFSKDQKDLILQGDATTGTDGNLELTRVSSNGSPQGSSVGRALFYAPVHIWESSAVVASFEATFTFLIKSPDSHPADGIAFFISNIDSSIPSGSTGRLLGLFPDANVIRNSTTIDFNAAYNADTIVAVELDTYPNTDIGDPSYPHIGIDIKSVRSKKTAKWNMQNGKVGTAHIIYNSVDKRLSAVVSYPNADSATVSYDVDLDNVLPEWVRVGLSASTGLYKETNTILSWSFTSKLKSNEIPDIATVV

SMILES | composite z-score [1] | composite Z-score [2] | composite z-score [3] | composite z-score [4] | composite z-score [5] | composite z-score [6] | composite z-score [7] | composite z-score [8] | composite z-score [9] | composite z-score [10] | composite z-score [11] | composite z-score [12] | composite z-score [13] | composite z-score [14] | composite z-score [15] | composite z-score [16] | z-score [17] | composite z-score [18] | composite z-score [19] | z-score [20]
CC(=O)OC[C@H]1O[C@H](CC=NOC[C@@H](O)COCc2ccco2)C=C[C@@H]1OC(C)=O | 0.037 | 0.328 (inactive) | 0.282 | -0.0022 | -0.287 | -0.37 | -0.14 | 0.586 | 1.46 | -0.389 | 0.526 | -0.193 | 0.0925 | -0.629 | 1.38 | 1.54 | 0.548 | 1.52 | -0.327 | 0.642 (inactive)
COCC#Cc1ccc([C@@H]2N[C@H](C(=O)O)CC[C@H]2C)cc1 | -0.202 | -0.165 (inactive) | -0.0605 | -0.144 | -0.148 | -0.336 | -0.384 | -0.377 | 0.305 | -0.691 | -1.01 | 0.307 | 0.547 | -0.426 | 0.273 | -0.0471 | 2.23 | 0.0859 | -0.389 | -1.77 (inactive)
C[C@H]1CC[C@H]2C(=O)N[C@H](Cc3ccccc3)C(=O)N2[C@@H]1c1ccccc1 | -0.456 | 0.418 (inactive) | -0.177 | -0.0811 | -0.0975 | -0.227 | -0.306 | -0.824 | 0.678 | -0.126 | -0.106 | -0.138 | 0.128 | -0.0797 | 0.187 | 0.831 | 0.514 | 0.426 | -0.112 | -0.854 (inactive)
Cc1cc2c(nc1C)CCCCN2CC(O)CN1CCCc2nc(-c3ccc(Br)cc3)ccc21 (stereo not given) | 0.466 | -0.211 (inactive) | 0.298 | 0.0067 | 0.493 | 0.417 | 0.293 | 0.754 | 0.613 | 0.783 | 0.819 | 0.582 | 0.171 | -0.564 | 1.06 | 0.709 | 1.59 | 0.998 | 0.765 | -0.802 (inactive)
CC(C)=NOC(C)CN1CCCc2nc(C)c(C)cc21 (stereo not given) | 0.297 | 0.672 (inactive) | 0.0482 | 0.0037 | 0.449 | 1.31 | 1.37 | 0.669 | 0.74 | 0.788 | -0.0115 | 0.964 | 0.232 | 0.484 | 0.724 | 0.753 | 0.354 | 0.947 | 0.323 | 0.57 (inactive)
CC(CCC(=O)OC[C@H]1O[C@H](C#Cc2ccccc2)C=C[C@@H]1Oc1ccc(C)cc1)=NO[C@H](C)c1cn([C@@H]2COC[C@H]2O)nn1 | -0.115 | -0.166 (inactive) | -0.0697 | -0.125 | -0.129 | -0.235 | 0.0502 | -0.0882 | 0.308 | -0.785 | 0.254 | -0.0794 | 0.0652 | 0.666 | 0.273 | 0.162 | -0.262 | 0.317 | 0.299 | -2.18 (inactive)
CCOC(=O)[C@H](CC(C)C)NC(=O)CCC1CC(OC(=O)NCc2ccc3c(c2)OCO3)CC2(CCCC(COC(=O)NCCOC)O2)O1 (stereo not given in full) | -0.398 | -0.0756 (inactive) | 0.0208 | -0.166 | 0.152 | 0.57 | 0.0898 | 0.911 | 0.293 | 0.858 | 0.418 | 0.758 | -0.379 | 0.942 | 0.589 | 0.725 | -0.119 | 0.847 | 0.609 | 0.713 (inactive)
COc1ccc(O[C@H]2C=C[C@@H](C#Cc3ccccc3)O[C@@H]2CO)cc1 | 0.271 | 0.446 (inactive) | -0.0932 | 0.113 | 0.314 | 0.962 | 0.0803 | -0.006 | 0.176 | 0.869 | -0.0687 | 0.071 | 0.0306 | 0.744 | 0.365 | 0.0738 | 0.511 | 0.71 | 0.48 | -1.67 (inactive)
CCOC(=O)CCN1C(=O)[C@H]2[C@H]3[C@H](O)[C@H](O)CC(=NO[C@@H]4O[C@H](CO)[C@@H](O)[C@H](O)[C@H]4O)[C@@H]3CC[C@H]2C1=O | 0.83 | 0.397 (inactive) | 0.207 | -0.0698 | 0.381 | 0.279 | -0.0046 | 1.3 | 1.04 | 0.322 | 0.818 | 1.12 | 0.118 | 0.854 | 1.22 | 1.22 | -0.102 | 1.4 | 0.829 | -0.115 (inactive)
CCc1cc2c(nc1CC)CCN(CCC(C)=NOCC[C@@H]1C=C[C@H](OC(C)=O)[C@@H](COC(C)=O)O1)C2 | 0.466 | 0.497 (inactive) | 0.493 | -0.0798 | 0.0943 | -0.119 | 0.277 | 1.23 | 0.412 | 0.446 | 0.345 | -0.19 | 0.174 | -0.0226 | 0.823 | 0.273 | 0.677 | 1.18 | 0.0479 | 0.855 (inactive)
CC(CCN1CCCc2nc(C)c(C)cc21)=NOC[C@@H](O)COCc1ccco1 | -1.47 | 5.36 (inactive) | 1.67 | 0.826 | -0.702 | 1.37 | 0.602 | -0.109 | 1.58 | -1.09 | 0.215 | -2.13 | 2.27 | -2.04 | 1.55 | 2.19 | 0.694 | 1.86 | -0.949 | -1.59 (inactive)
